According to PubChem BioAssay AID1468 (National Center for Advancing Translational Sciences (NCATS), 2008):
Where “and” joins values, the source holds several entries; their conditions need not be identical. Identical values can stand only once. About 1,100 (0.39%) of roughly 280,000 compounds were called active. Another 7% or so got no clear call; they are omitted. The list comes from a sample in which actives are over-represented; it also holds similar structures and randomly drawn compounds. A number with no mark means an inactive call. Calls follow the shape of the dose curve; as a rule, active = well fitted inhibition curve with a large enough effect; inconclusive = small, poorly fitted or top-dose-only effect, or effect the other way; inactive = flat fitted curve, though single readings scatter.

Biological target: Microtubule-associated protein tau (Homo sapiens) (UniProt P10636)
Sequence (P10636 561-689 P618L limits assumed): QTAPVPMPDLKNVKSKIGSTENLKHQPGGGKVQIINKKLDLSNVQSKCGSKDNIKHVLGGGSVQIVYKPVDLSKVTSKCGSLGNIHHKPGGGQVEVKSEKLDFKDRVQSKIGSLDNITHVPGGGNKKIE
Assay: qHTS for Inhibitors of Tau Fibril Formation, Fluorescence Polarization; also: nearly all actives have a fitted effect of over 55% in size
Details: K18 P301L tau heparin fibrillization, Alexa594 FP, 6 h; series mostly up to 57.7 µM; activity, negative = inhibition: at the top concentration
Procedure, shortened: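 Quantitative HTS format: compounds meet 15 uM recombinant K18 P301L tau and Alexa 594-tau tracer in 100 mM sodium acetate pH 7; 20 uM heparin triggers fibrillization at 37 C over 6 hr; FP gives the signal.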
% is scaled to controls: 0 for no effect and ±100 for the full control effect; potency is read from the fitted curve at half-maximal effect.

SMILES | activity, negative = inhibition | Potency
CC(C)Cn1c(=O)c2ccccc2n2c(-c3cccc(Cl)c3)nnc12 | 3.1% | 
O=C(CSc1nc(Nc2ccc(F)c(F)c2)c2ccccc2n1)c1ccc(Cl)cc1 | -2.77% | 
C(=N\N1CCN(c2ccccn2)CC1)/C1=C(N2CCOCC2)C(=C/c2ccccc2)/CC1 | 2.73% | 
COc1ccccc1CNC(=O)CCn1c(=O)c2ccccc2n(CC(=O)Nc2ccc(Br)cc2F)c1=O | 1.54% | 
Fc1ccc(C(Nc2ccc(Cl)c(C(F)(F)F)c2)c2nnc(-c3ccccc3)o2)cc1 (stereo unspecified) | -9.8% | 
Cc1cccc(C(=O)N2CCc3cc(CNC(=O)Cc4ccc(F)cc4)ccc32)c1 | 12.6% | 
COC(=O)c1sccc1S(=O)(=O)N(CC(=O)Nc1ccc(C)c(F)c1)c1ccc(C)c(C)c1 | -14.9% | 
O=C(Nc1ccccc1)Nc1ccccc1C(=O)NCc1ccco1 | 1.95% | 
Cc1ccc(Cl)cc1N1CCN(C(=O)CN2C(=O)COc3ccc(S(=O)(=O)N4CCOCC4)cc32)CC1 | -0.519% | 
Cc1ccc(CNS(=O)(=O)c2ccc(C(=O)N(C)C)s2)cc1 | 7.1% | 
Cc1ccccc1CNC(=O)c1cccc(NC(=O)c2nsc3ccccc23)c1 | -13.5% | 
COc1ccc(-c2csc(-c3c(N)c(C(=O)c4ccc(OC)c(OC)c4)n4ccccc34)n2)cc1 | 12.3% | 
COc1ccc(N2CCN(C(=O)C3CCCN(C(=O)c4cc5sccc5n4C)C3)CC2)cc1 (stereo unspecified) | 0.211% | 
O=C(CSc1nnnn1-c1ccc(O)cc1)N1N=C(c2ccc3ccccc3c2)CC1c1ccccc1 (stereo unspecified) |  | 25.1 µM (active)
Cc1cccc(NC(=O)CSc2nc3c([nH]c4ccccc43)c(=O)n2-c2cc(C)cc(C)c2)c1 | 2.58% | 
COc1ccc(Cl)cc1NC(=O)C(C)Sc1nc2c(c(=O)[nH]1)CCCC2 (stereo unspecified) | -9.47% | 
CCN(CC)CCNC(=O)c1cc2c(=O)oc3ccc(C)cc3c2s1 | -3% | 
O=c1[nH]c(=O)c2nc3ccccc3nc2[nH]1 |  | inactive
Cc1c(Cl)cccc1-c1ccc(CNCCCSc2nnnn2C)o1 | 11.9% | 
COc1ccc(OC)c(C2C3=C(N=c4s/c(=C\c5cccc(O)c5)c(=O)n42)c2ccccc2CC3)c1 (stereo unspecified) |  | 22.4 µM (active)
CN(C)S(=O)(=O)c1cccc(C(=O)Nc2cccnc2)c1 | 4.52% | 
COc1cccc(Nc2nc(N)c([N+](=O)[O-])c(NCc3ccco3)n2)c1 |  | 3.16 µM (active)

SMILES | activity, negative = inhibition | Potency
COc1ccccc1C(=O)NCCn1cc(SCc2ccccc2Cl)c2ccccc21 | 7.76% | 
CCc1ccccc1NC(=O)N1CCN(C(=O)c2nsc3ccccc23)CC1 | -1.92% | 
CCN1CCc2nc3sc(C(=O)Nc4ccccc4OC(F)(F)F)c(N)c3cc2C1 | 7.89% | 
CCOc1ccc(CNC(=O)Cn2cc3c(n2)-c2c(oc(C(=O)N4CCCC4)c2C)CC3)cc1 | 1.02% | 
CCOC(=O)C1=C(C)N=c2s/c(=C\C(=O)OC)c(=O)n2C1c1ccc(OC)cc1 (stereo unspecified) | -6.96% | 
CCc1cccc(NC(=O)CSc2nccn2C)c1 | -0.623% | 
CCOC(=O)N1CCc2c(sc3c2c(=O)n(-c2ccc(CC)cc2)c(=O)n3C)C1 | -1.85% | 
Cc1ccc(C(=O)N2c3ncnn3C3(CCCCC3)[C@@H]3CCCC[C@@H]32)cc1 | -0.63% | 
O=C(O)c1ccc(NC(=O)c2cn(-c3ccccc3)nc2-c2ccc(Cl)cc2)cc1 | -3.57% | 
CCc1ccc(NC(=O)CN2CCSc3ccc(S(=O)(=O)N4CCCC4)cc32)cc1 | 13.3% | 
CC(C)c1ccc2oc(-c3cc(NC(=O)c4cccs4)ccc3Cl)nc2c1 |  | 12.6 µM (active)
Cc1ccccc1CN1CCC(CNC(=O)c2cc3ccc4cccnc4c3[nH]2)CC1 | -3.29% | 
CCN(CC)c1ccc(/C=N/Nc2nc(C)cc(C)n2)c(O)c1 | 3.84% | 
Cc1ccc(Cn2c(C)c3cnn(CC(=O)NCc4ccccc4)c(=O)c3c2C)cc1 | 5.78% | 
Cc1ccc(-c2nn(-c3ccccc3)cc2C(=O)Nc2cccc(S(=O)(=O)N3CCOCC3)c2)cc1 |  | 14.1 µM (active)
COc1ccc(NC(=O)Nc2ccc3nsnc3c2)cc1 | 13.6% | 
Cc1ccc2oc3c(c(=O)c2c1)C(c1ccc([N+](=O)[O-])cc1)N(CCCN1CCOCC1)C3=O (stereo unspecified) | -14.4% | 
COCCn1c(SCC(=O)c2cc(C)ccc2C)nc2cc(C(=O)NC3CCCC3)ccc2c1=O | 5.5% | 
CCOc1ccccc1CNCc1c(C(=O)O)c(C)n(Cc2ccc(C)cc2)c1C | 4.65% | 
COc1ccc(/C=C2\SC(=S)N(CC(=O)NNC(=O)c3ccncc3)C2=O)cc1 | 0.355% | 
Cc1ccc2nc(N3CCN(c4cccc(Cl)c4)CC3)c3nnnn3c2c1 | 4.68% | 
O=C(Cn1ncc2c3ccccc3n(Cc3ccccc3)c2c1=O)NC1CCCCCC1 | -3.1% | 

SMILES | activity, negative = inhibition | Potency
O=C(CCCN1C(=O)/C(=C/c2ccccc2)SC1=S)Nc1ccc(O)cc1 | -0.488% | 
CC(=O)Nc1ccc2nc(SCCOc3cc(C)cc(C)c3)sc2c1 |  | 12.6 µM (active)
CCc1ccccc1NC(=O)N1CCC2(CC1)Oc1ccccc1C(=O)N2Cc1ccccc1F | 0.521% | 
O=C(CCN1C(=O)/C(=C/c2cccs2)SC1=S)NNC(=O)c1cccc(O)c1 |  | 35.5 µM (active)
COc1ccc(C2CC(=O)N(Cc3ccccc3C)c3c2c(C)nn3-c2nc(C)cc(C)n2)c(OC)c1 (stereo unspecified) | 5.46% | 
CCN(CC)c1ccc2c(Nc3ccccc3)c(C=O)c(=O)oc2c1 | 2.78% | 
Cc1ccc(NC(=O)C2CCN(S(=O)(=O)c3cc(-c4noc(C)n4)ccc3C)CC2)c(C)c1 | -4.96% | 
COc1ccc(S(=O)(=O)NC(C)C)cc1C(=O)NC1CCCCC1 | 5.06% | 
COc1ccc(/C=N/S(=O)(=O)c2ccccc2)cc1OC | 1.5% | 
CCc1nc2cccnc2n1-c1ccc(CC(=O)Nc2c(C)cccc2C)cc1 | -3.28% | 
Cc1cccc(NC(=O)Cn2nc(-c3ccc(Cl)cc3)c3ccccc3c2=O)c1 | -11.8% | 
CCOc1ccc(Nc2ncnc3scc(-c4ccc(OC)cc4)c23)cc1 | -6.54% | 
COc1ccc(C2CC(c3ccccc3)=NN2C(=O)CSc2nccc(=O)[nH]2)cc1 (stereo unspecified) | 3.39% | 
Cc1cc(C)cc(NS(=O)(=O)c2ccc3[nH]cc(C(=O)N4CCCCC4)c(=O)c3c2)c1 | -10.1% | 
COc1ccc(-n2c(SCC(N)=O)nc3c(oc4ccccc43)c2=O)cc1 | -5.07% | 
O=C1OC(NC(=O)c2ccccc2)C(N2CCOCC2)=C1Cl (stereo unspecified) | 2.21% | 
Cc1cc(C)c2oc(C(=O)Nc3ccc(S(=O)(=O)N(C)c4ccccc4)cc3)cc(=O)c2c1 | -8.97% | 
COc1ccc(-n2c(=O)c3c(c4cc(OC)ccc4n3C)n(Cc3cccc(C)c3)c2=O)cc1 | -0.719% | 
COc1ccc(OC)c(CNC(=O)Cn2nc(C)c3c(C)n(-c4ccccc4)nc3c2=O)c1 | -0.531% | 
O=C1C(Cl)=C(N2CCOCC2)C(=O)N1c1ccccc1 |  | 28.2 µM (active)
Cc1cc(NC(=O)Nc2ccccc2)n(-c2ccccc2)n1 | 0.333% | 
CC1CCCCN1CC(=O)N1CCCc2c1c(=O)oc1ccc(OCc3ccccc3)cc21 (stereo unspecified) | -4.88% | 

SMILES | activity, negative = inhibition | Potency
Cc1ccc(-c2nn(-c3ccccc3)cc2/C=C/C(=O)Nc2cccc(S(N)(=O)=O)c2)cc1 |  | 14.1 µM (active)
COc1ccc(-c2noc(-c3ccc(N4CCN(c5ccccc5)CC4)c([N+](=O)[O-])c3)n2)cc1OC | -7.68% | 
Cc1ccc(OCCSc2nc3ccc(NC(=O)COc4ccc(C)cc4)cc3s2)cc1 | 1.12% | 
CCN(CC)S(=O)(=O)c1ccc2[nH]cc(C(=O)NCCc3ccccc3)c(=O)c2c1 |  | 12.6 µM (active) and 14.1 µM (active)
COc1cc2c(=O)c(S(=O)(=O)c3ccc(C(C)C)cc3)cn(Cc3ccccc3C)c2cc1OC | -6.3% | 
CC(=O)c1cccc(Nc2ccc3cc(S(=O)(=O)N4CCC(C)CC4)ccc3n2)c1 |  | 12.6 µM (active)
O=C(CSc1nnnn1-c1ccc(O)cc1)c1ccc(F)cc1 | -6.29% | 
COc1ccc(S(=O)(=O)NCc2cccn2Cc2cccc(C)c2)cc1Cl | -2.29% | 
CCC(=O)N1CCc2cc(CNC(=O)Nc3ccccc3Cl)ccc21 | 1.87% | 
O=C(Nc1ccccc1)Nc1nc2ccccc2s1 | -11.5% | 
CCN(CC)c1ccc2oc(=O)c(C)nc2c1 |  | 12.6 µM (active)
O=c1c(O)c(Br)ccc2c(Br)c(O)c(O)c(O)c12 |  | 10 µM (active)
O=C1C(c2ccccn2)=[N+]([O-])c2ccccc21 |  | 7.94 µM (active)
Cc1cccc(NC(=O)c2cccc(C(F)(F)F)c2)c1 | -3.83% | 
c1ccc2c(NCC3CCCO3)nc(-c3ccncc3)nc2c1 (stereo unspecified) | -0.627% | 
Cc1cc(NC(=O)Nc2ccc(Cl)cc2)n(-c2ccccc2)n1 | -1.98% | 
COc1ccc(OC)c(NC(=O)CSc2nc3ccccc3nc2N2CCCCC2)c1 | -3.04% | 
O=C(CSc1nc(-c2cccc(F)c2)[nH]c1-c1ccccc1)Nc1ccc2c(c1)OCO2 | -13.5% | 
CCOc1ccc2nc(Nc3nc4ccc(NC(C)=O)cc4s3)sc2c1 | 17.7% | 
O=C1CCCC2=C1C(c1ccccc1)n1c(s/c(=C/c3cccc(F)c3)c1=O)=N2 (stereo unspecified) | 3.54% | 
